Tested on: VDR:RXRa (NR concentration 270 nM, RXRa partner concentration 90 nM)
Experiment: PBM binding z-score (relative to random genomic background probes); higher = stronger binding; sequences stand for … in GC…GCGATTGACAGCGTAGAATGAAGG
Description: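 Protein-binding microarray (Agilent 4x180K custom design, double-stranded 60-nt probes: 5' GC cap, 34-nt variable region, 24-nt constant primer region; full probe sequence given). Purified or IVT nuclear receptor:RXRα heterodimers (3:1 NR:RXRα, mostly 270:90 nM) or homodimers were incubated for 1 h in PBS with 2% milk and no ligand, then detected with Alexa488 antibodies. Fluorescence from o1-orientation probes (~5 replicates averaged) was converted to z-scores against 500 random hg19 background probes. Variable regions are seed direct-repeat (DR0–DR5) sites, all their single-nucleotide variants and half-site ablations.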

| Sequence | PBM binding z-score |
| --- | --- |
| CGAACTAGGTCGAAGGACAGTGAAAGGCGACGTA | -0.183 |
| ATCTCTAGGTCAAAGTTCAGTGAATCCCGAGGAT | 4.4 |
| CAAACTAGGTCACGAAAGGTCAACGTCGAATGAC | 6.9 |
| ACCAGCAGGCCAAGGGTCACTCAAGATTAGTCCG | 2.47 |
| CTTAGTTGGTCAAGGTCACACACGCTATAGGTAC | 4.52 |
| TCGAGTAGGTTACGGGGGCCTTCAGGGATGAAGA | 2.11 |
| CGAACTAAGTCATTGACAGGACAGTGAATAGTAA | -0.19 |
| CCTACTGGGCCACGAAAGGTGATTGATTCAGTGA | -0.281 |
| CGAACTCGGTCAAAGGACAGTGAAAGGCGACGTA | 0.208 |
| ATATGTAGGTTAGGGTCATTCATAAAGTAGGGAA | 4.67 |
| CGAAATAGGTCAAAGGACAGTGAAAGGCGACGTA | 2.5 |
| CGTCCAAGGTCAGAGAGGTCAGTGTATGCCGAGT | 7.31 |
| TCTTATAGATCAATAGAGGTTAAGAAAGTGCGCT | 2.03 |
| CCGATTAGGTTACGAGGGGGCATTCAGTGCGAAT | 5.1 |
| CCTTACAGGTCACGAGGTTATAGCACGACGAGCG | 5.04 |
| CAAACTAGGTCACCGGAAGGTCATAGTCCGCATG | 5.66 |
| CGAACTAGGTCAAAAGACAGTGAAAGGCGACGTA | 0.721 |
| ACTAGCAGGCCAAGAGTCACTCAAGATTAGTCCG | -0.367 |
| TCGAGTGGGTTACGGGGGCATTCAGGGATGAAGA | 4.27 |
| CGAACGAGGTCAGAACAGGACAGTGAAGGATGAT | 3.67 |

| Sequence | PBM binding z-score |
| --- | --- |
| CGTCCAAGGTCATAGGAGGTCACTGAAGACAGAT | 7.05 |
| AGAATGAGGTTAACAAAGATCAGGGAAACGCTTG | 1.71 |
| ATATGTAGGTTAGGGTCCTTCAGAAAGTAGGGAA | 0.818 |
| ATCGAAAGGTCGACGAGTTGAGTATACACCGTTT | 6.08 |
| CCTACTGTGCCATTCAGAGGTCATTGATCATATG | 4.25 |
| CCTACTGGGCCAAGGTCATTGAGCAGTCAAAGCA | 3.07 |
| CGAACTAGGTCACCAGGACAGAGAAGAGGTTGGA | 2.04 |
| ACTAGTTGGTCAGCTGAGGTAACACACAATTCGG | 0.448 |
| ATCGAAAGGTCGTGAAGTGAGTATACAGAAAGGC | 3.26 |
| CTATGTAGGTTAAGGGGGTCATTCATTTTGAAAG | 7.08 |
| TTACCAAGGTGAAGGTCGTGGATCCCTCTGTAGA | 1.28 |
| CTATGTAGGTGAAGGGGGTCATTCAGTTTGAAAG | 7.13 |
| ATCGAACGGTCGAGGTGAGTATAGAGAAAGGGAA | -0.335 |
| CAACCTAGGTCACCGGAAGGTCAAAGTCCGCATG | 6.51 |
| CCTTACGGGTCACTGACAGGTCATAGCATTTGGA | 5.38 |
| CCTAGTTGGTCAAGGTAACACACGCTATAGGTAC | 0.707 |
| TCTAGTTGGTCAAAGGCCACACACTCGAAATGCG | 1.04 |
| TAGCCTAGGTCACGGGCCAGTATACCACGCGAAC | 2.94 |
| TTACCAAGGTGAAAGGTCATTGATGCACGCCTTG | 5.41 |
| CGTCAACGTTCAACTAAGGTAACGTAAAGCACGC | 0.25 |
